Compounds with a hit are over-represented: about 19% of the library has one in this group of screens.
TDP1 cell CPT: qHTS for Inhibitors of human tyrosyl-DNA phosphodiesterase 1 (TDP1): qHTS in cells in presence of CPT; chicken DT40 Tdp1-/-;hTDP1 cells + 20 nM CPT, ATP luminescence, 48 h; Potency, µM (doses to about 46.2 µM), without a hit: at the top dose activity change, negative = growth inhibition, most hits filed as inhibitors; actives 12% (n = 420,000); AID 686979, 2013; also: potency is read from the fitted curve at half-maximal effect; % is scaled to controls: 0 for no effect and ±100 for the full control effect; nearly all actives have a fitted effect of over 55% in size
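Chicken DT40 Tdp1-/- cells complemented with human TDP1, 400 cells/well, exposed to compounds plus 20 nM camptothecin for at least 48 h at 37 C; viability read as ATP content by CellTiter-Glo luminescence.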
IL-1B inflam inh: qHTS for Inhibitors of Inflammasome Signaling: IL-1-beta AlphaLISA Primary Screen | THP-1 LPS/ATP IL-1B secretion, AlphaLISA, 16 h; active compounds read low | activity change, % at 57.5 µM | actives 4.7% (n = 360,000); in the data active = activity change below about -50%; inconclusive = mostly about -30% to -49%; also: % is scaled to controls: 0 for no effect and ±100 for the full control effect
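THP-1 cells pretreated 1 hr with compounds (up to 57.5 uM final), then stimulated with LPS (250 ng/mL final) plus ATP (1.25 mM final); secreted IL-1B measured by AlphaLISA after 16 hr, decreased signal indicating inhibition.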
DT40 TDP1 no CPT: qHTS for Inhibitors of human tyrosyl-DNA phosphodiesterase 1 (TDP1): qHTS in cells in absence of CPT; Potency, µM (series often up to 46.2 µM), for inactives: at the highest dose activity change, negative = growth inhibition, actives largely listed as inhibitors; DT40 Tdp1-/- hTDP1 cells, no CPT, ATP luminescence, 48 h; actives 15% (n = 420,000); also: potency is read from the fitted curve at half-maximal effect; % is scaled to controls: 0 for no effect and ±100 for the full control effect; nearly all actives have a fitted effect of over 55% in size
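A cellular qHTS used chicken DT40 cells lacking endogenous Tdp1 but carrying stably transfected human TDP1. Compounds were applied without camptothecin, and cell growth kinetics were judged by ATP-dependent luminescence after ≥48 hr.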
ASM inhibitor: Inhibitors of Secretory Acid Sphingomyelinase (S-ASM): qHTS. actives 0.006% (n = 340,000). Potency, µM (highest dose often 57.5 µM), without a hit: top-dose activity change, negative = inhibition, most hits filed as inhibitors. placental ASM, HMU-PC fluorogenic substrate, 60 min. Sphingomyelin phosphodiesterase (Homo sapiens), P17405; also: potency is read from the fitted curve at half-maximal effect
Target sequence (P17405 47-631 limits assumed): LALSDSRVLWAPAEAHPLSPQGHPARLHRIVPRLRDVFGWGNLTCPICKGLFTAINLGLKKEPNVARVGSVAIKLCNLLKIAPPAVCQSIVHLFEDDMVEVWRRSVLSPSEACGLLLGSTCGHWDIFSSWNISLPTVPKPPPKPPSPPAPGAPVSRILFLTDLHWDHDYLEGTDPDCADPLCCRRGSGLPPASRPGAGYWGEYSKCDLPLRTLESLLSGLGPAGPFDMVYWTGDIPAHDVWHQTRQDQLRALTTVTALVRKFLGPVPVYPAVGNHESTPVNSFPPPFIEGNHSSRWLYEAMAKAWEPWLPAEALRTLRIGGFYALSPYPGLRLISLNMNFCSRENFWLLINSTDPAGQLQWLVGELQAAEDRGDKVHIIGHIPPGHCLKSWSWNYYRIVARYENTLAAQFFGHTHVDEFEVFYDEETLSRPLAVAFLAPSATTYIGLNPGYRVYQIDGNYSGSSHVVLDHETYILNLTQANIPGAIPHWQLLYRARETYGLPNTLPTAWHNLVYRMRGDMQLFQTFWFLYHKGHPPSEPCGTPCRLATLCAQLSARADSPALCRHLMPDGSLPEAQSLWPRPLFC
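Steps: dispense placental human ASM, pin compound, wait 10 min at room temperature, add HMU-PC0 substrate at 9 uM final, incubate 60 min at 37 °C, add stop solution raising pH to 10, read fluorescence.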
HepG2 viability: qHTS for Inhibitors of TGF-b: Cytotox Counterscreen | Potency, µM (top dose mostly 46.1 µM), for the others: at the highest dose activity change, negative = cytotoxicity, most hits filed as cytotoxic | HepG2 CAGA-GFP viability, ATP luminescence, 18 h | AID 588856, 2011 | actives 0.76% (n = 410,000); also: potency is read from the fitted curve at half-maximal effect
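CellTiter-Glo luminescence gave cytotoxicity after 18 hours at 37 degrees C. The cells were HepG2 CAGA-GFP in 1% FBS DMEM, stimulated with 500 pg/mL TGF-beta after compound addition. %Activity was normalised to no-cell wells (complete cell-killing) and DMSO (no toxicity), and curves were fitted and classified.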
TGFb SMAD3 inh: qHTS for Inhibitors of TGF-b | actives 1.2% (n = 410,000) | AID 588855, 2011 | HepG2 CAGA-GFP TGF-b/SMAD3 reporter, GFP fluorescence, 18 h; TGF-beta stimulated, 500 pg/mL final | Potency, µM (highest dose often 46.1 µM), inactives show at the top dose activity, negative = inhibition, usual class: inhibitors; also: potency is read from the fitted curve at half-maximal effect; % is scaled to controls: 0 for no effect and ±100 for the full control effect; nearly all actives have a fitted effect of over 65% in size
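Smad-responsive CAGA-GFP expression was quantified in HEPG2 cells exposed to compounds and 500 pg/mL final TGF-beta for 18 h at 37 degrees C; unstimulated wells defined full inhibition.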
* hit, by the source's call; ? = inconclusive; nt = no result given. Unless noted, calls follow the shape of the dose curve; as a rule, active = well fitted curve in the direction sought with a large enough effect; inconclusive = small, poorly fitted or top-dose-only effect, or another doubt; inactive = no such curve, though single readings can be large; an effect the other way counts as inactive or inconclusive.

SMILES	TDP1 cell CPT	IL-1B inflam inh	DT40 TDP1 no CPT	ASM inhibitor	HepG2 viability	TGFb SMAD3 inh
c1ccc(-c2c(-c3ccccc3)n(Cc3ccco3)c3ncnc(NCCCn4ccnc4)c23)cc1	?	-98.2*	?	-13.2%	20µM*	?
CC1Cc2ccccc2N1S(=O)(=O)c1cnc(Cl)c(Br)c1 (stereo not given)	?	-69.9*	?	-0.7%	2.5%	-1.0%
COc1cc2c(cc1OC)C(COc1cc(C)cc(C)c1)N(C(=O)COc1ccccc1)CC2 (stereo not given)	?	nt	23.1µM*	nt	-26.4%	?
Cc1cccc(C(C)C)c1NC(=O)C1CN(S(=O)(=O)c2ccccc2)CCN1S(=O)(=O)c1ccccc1 (stereo not given)	25.9µM*	-14.2	18.4µM*	0.6%	3.6%	?
Fc1ccc(CN2CCN(c3ncnc4scc(-c5ccccc5)c34)CC2)cc1	?	?	?	-5.4%	-39.0%	?
CC1Cc2ccccc2N1S(=O)(=O)c1cnc[nH]1 (stereo not given)	0.9%	-20.8	-2.2%	-0.1%	0.2%	9.0%
Cc1nn(Cc2ccccc2Cl)c(C)c1C(=O)NC1=NCCS1	-0.2%	10.0	-14.6%	-2.8%	-14.7%	-4.2%
Cc1cc(C)cc(NC(=O)C2CCN(S(=O)(=O)c3c(C)noc3/C=C/c3ccco3)CC2)c1	23.1µM*	nt	14.6µM*	nt	-9.8%	-21.0%
C[C@@H]1CN([C@@H](C)CO)S(=O)(=O)c2ccc(Br)cc2O[C@H]1CN(C)C(=O)C1CCOCC1	9.3%	-4.6	-2.6%	nt	-0.6%	-2.6%
CCCCCOc1ccc(Br)cc1/C(C)=N/NC1=NCCN1	5.8µM*	-102.9*	4.61µM*	-6.8%	-51.0%	?
Clc1ccc(-c2nnn3c2nc(N2CCCCC2)c2ccccc23)cc1	1.4%	nt	0.2%	nt	-10.7%	-17.3%
Cc1ccccc1-c1n[nH]c(=S)n1/N=C/C=C/c1ccco1	?	13.7	18.4µM*	-2.2%	-46.8%	-12.3%
COc1ccccc1-n1c2nc3ccccc3nc2c2c(=O)n(-c3cc(C)cc(C)c3)cnc21	3.66µM*	-94.6*	?	74.3%	-10.1%	0.0%
CCCCNC(=O)C(NC(=O)c1ccc(C(F)(F)F)cc1)C(=O)c1ccccc1 (stereo not given)	-16.3%	17.5	4.2%	nt	nt	nt
CCOc1ccccc1NC(=O)CCCNC(=O)c1ccc(Cl)cc1	7.3%	28.0	-15.8%	1.0%	-3.4%	0.0%
O=C1Cc2ccccc2C(=O)N1	1.46µM*	107.1	1.16µM*	nt	nt	nt
COc1cc2ccccc2cc1C(=O)Nc1ccc(O)cc1	-30.0%	0.5	?	6.4%	-28.3%	?
COc1ccc(C(=O)Nc2cccc(-c3nc4cccnc4s3)c2C)c(OC)c1	20.6µM*	nt	11.6µM*	nt	-0.4%	-16.8%
O=C(O)CNc1nc(-c2ccccc2)c2cc([N+](=O)[O-])ccc2n1	?	0.0	?	4.8%	-10.3%	1.2%
COc1ccccc1C1CCN(C(=O)c2cccc([N+](=O)[O-])c2)CC1	?	nt	16.4µM*	-2.8%	-17.9%	-19.4%
COCCOC(=O)C1=C(C)N=C2SCCC(=O)N2C1/C=C/c1ccccc1 (stereo not given)	18.4µM*	-22.7	18.4µM*	-0.2%	-4.5%	0.0%
Cc1cc2nc[nH]c(=O)n2n1	6.1%	21.1	10.4%	nt	-24.5%	-0.7%
CC(=O)Nc1ccnn1C1CCN(C(=O)c2cccc(C)c2C)CC1	-8.2%	1.7	3.9%	0.1%	-0.7%	7.6%
C=CCNc1nnc(SC2CC(=O)N(c3ccc(OC)cc3)C2=O)s1 (stereo not given)	3.66µM*	-11.3	4.61µM*	3.4%	-19.4%	-6.1%
CN(c1nc2ccccc2[nH]c1=O)C1CCCCC1	?	25.4	?	11.7%	-16.2%	-11.4%
SMILES	TDP1 cell CPT	IL-1B inflam inh	DT40 TDP1 no CPT	ASM inhibitor	HepG2 viability	TGFb SMAD3 inh
COc1ccc(-c2coc3c(C(=O)NCc4ccc(F)c(F)c4)cccc23)c(C)c1	?	?	14.6µM*	nt	-16.1%	-22.1%
CC1c2ccccc2N(S(=O)(=O)c2ccccc2)C1C (stereo not given)	?	31.8	23.1µM*	-8.4%	-0.9%	0.0%
CCN1CCN(CCC(=O)Nc2ccc(F)c(F)c2)CC1	-1.8%	22.0	3.8%	-1.6%	9.6%	-21.4%
NCC[C@H](O)C(=O)N[C@@H]1C[C@H](N)[C@@H](O[C@H]2O[C@H](CN)[C@@H](O)[C@H](O)[C@H]2O)[C@H](O)[C@H]1O[C@H]1O[C@H](CO)[C@@H](O)[C@H](N)[C@H]1O	9.7%	19.3	16.9%	-0.1%	-17.9%	2.8%
COc1ccccc1-n1cnc2c(c1=O)c1nc3ccccc3nc1n2CCc1ccccc1	20.6µM*	-23.1	16.4µM*	58.8%	-0.2%	25.6%
COc1ccccc1NS(=O)(=O)c1cc(N/C(=N/S(=O)(=O)c2ccccc2)c2ccc(F)cc2)ccc1Cl	nt	?	20.6µM*	nt	-11.2%	1.5%
CCN(CC)C(=O)c1ccc2c(c1)N(Cc1ccccc1F)C(=O)c1ccccc1S2=O (stereo not given)	-21.7%	nt	-15.3%	nt	-30.4%	?
Cc1ccc(S(=O)(=O)N2CCN(c3nc(-c4cncs4)nc4ccccc34)CC2)cc1	10µM*	nt	7.08µM*	nt	nt	nt
COc1ccc(N2CCN(C(=O)c3ccc4c(c3)N(Cc3cc(C)ccc3C)C(=O)c3ccccc3S4=O)CC2)cc1 (stereo not given)	14.6µM*	nt	11.6µM*	nt	-3.8%	?
COc1ccccc1N1CCN(C(=O)NCc2ccc(Cl)cc2)CC1	-8.1%	-21.7	?	-7.0%	-11.8%	0.0%
CCCc1cc(=O)[nH]c2nnc(SCCC(C)C)n12	-3.2%	nt	2.5%	nt	-1.4%	0.5%
CCCCNC(=O)/C(C#N)=C/c1ccc(C(=O)OC)cc1	?	13.3	?	1.5%	-2.1%	11.6%
O=C(c1ccc(CNS(=O)(=O)c2ccc(Br)cc2)cc1)N1CCCCCC1	23.1µM*	-4.4	?	-0.4%	-8.6%	?
CC(=O)Oc1cc(C(=O)OCC(=O)N2CCc3ccccc3C2)cc(OC(C)=O)c1OC(C)=O	4.11µM*	28.3	5.17µM*	0.1%	-39.6%	-18.5%
